Screening results as filed in PubChem BioAssay.
ALDH1A1 inh: qHTS Assay for Inhibitors of Aldehyde Dehydrogenase 1 (ALDH1A1). Aldehyde dehydrogenase 1A1 (Homo sapiens), P00352. Purified ALDH1A1, NADH fluorescence, propionaldehyde substrate. Potency, µM (titrated, usually from 75.3 µM), for the others: at the highest dose activity, negative = inhibition, usual class: inhibitors. 7.3% of 220,000 active. AID 1030, 2008;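 also: potency is read from the fitted curve at half-maximal effect; plate controls were no enzyme wells and a reference inhibitor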
PNC assembly inh: High Content Assay for Compounds that inhibit the Assembly of the Perinucleolar Compartment; activity change (PNC), negative = inhibition, % at 10 µM; 3.1% of 140,000 active; PC3M PTB-GFP, PNC prevalence imaging, 16 h; hits give low values;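 active = readout at or below -70, meaning at least 70% loss of cells showing the perinucleolar compartment, a nuclear body marking cancer cells; inconclusive = readout between -30 and a set limit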;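 also: plate controls were DMSO wells for no effect and camptothecin positive control wells for full effect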
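Read-out is percentage of cells bearing a perinucleolar compartment, from automated 20x imaging of fixed, Hoechst-stained PC3M PTB-GFP cells. Cells were seeded 4 h, then exposed 16 h to compound (23 nl of library stock) in duplicate plates.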
IMPase Li cell: qHTS Assay for Identifying the Cell-Membrane Permeable IMPase Inhibitors: Potentiation with Lithium | CHO-M1 cells, IP1 TR-FRET (IP-One), carbachol + lithium | Potency, µM (highest dose often 59.4 µM), inactives show at the top dose activity, negative = IMPase inhibition, actives largely listed as inhibitors | 0.35% of 210,000 active; active = well fitted inhibition curve with a large enough effect; inconclusive = small, poorly fitted or top-dose-only effect; inactive = no such curve, though single readings can be large or run the other way;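 also: IP1 builds up when IMPase is blocked and the TR-FRET signal falls; potency is read from the fitted curve at half-maximal effect; plate controls were basal vehicle for no effect and high inhibitor control for full effect; nearly all actives have a fitted effect of over 50% in size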
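Steps: plate 2000 CHO-M1 cells per well and culture 16–30 h; add compound and lithium; incubate 30 min, 37C; add d2-IP1 tracer and Eu cryptate anti-IP1 antibody in lysis buffer; read after 10 min at room temperature.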
IMPase cell inh: qHTS Assay for Identifying the Cell-Membrane Permeable IMPase Inhibitors; CHO-M1 cells, IP1 accumulation, HTRF TR-FRET ratio; 120,000 tested, under 10 active; inhibition (IP1 accumulation), % at 46.1 µM; AID 901, 2007; active = well fitted curve in the direction sought with a large enough effect in the signal ratio, not every such curve was filed as active; inconclusive = small, poorly fitted or top-dose-only effect, or a change in a side signal; inactive = no such curve, though single readings can be large or run the other way; the % refers to the signal ratio;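 also: cells stimulated with carbachol in lithium chloride buffer; plate controls were DMSO basal wells for no effect and reference inhibitor wells for full effect; higher means more IMPase inhibition seen as more IP1 and lower FRET ratio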
Target sequence (P97697 whole entry, looked up): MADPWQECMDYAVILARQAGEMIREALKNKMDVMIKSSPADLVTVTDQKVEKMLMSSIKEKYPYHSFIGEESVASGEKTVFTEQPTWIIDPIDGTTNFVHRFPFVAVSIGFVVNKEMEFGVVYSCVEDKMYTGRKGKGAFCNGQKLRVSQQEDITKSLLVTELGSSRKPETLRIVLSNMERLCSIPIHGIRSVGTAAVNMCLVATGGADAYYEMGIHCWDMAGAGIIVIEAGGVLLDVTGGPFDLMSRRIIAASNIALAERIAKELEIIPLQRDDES
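Cellular IMPase inhibition is scored as a rise in cytosolic IP1, detected by competitive TR-FRET between d2-labelled IP1 and a europium anti-IP1 antibody. M1-expressing CHO cells were stimulated with carbachol for 30 min at 37C, with lithium (50 mM LiCl) present in the buffer.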
HPGD inh: qHTS Assay for Inhibitors of HPGD (15-Hydroxyprostaglandin Dehydrogenase) | 15-hydroxyprostaglandin dehydrogenase [NAD(+)] (Homo sapiens), P15428 | purified HPGD, NADH fluorescence kinetic, PGE2 substrate | AID 894, 2007 | Potency, µM, for the others: top-dose activity change, negative = inhibition, actives largely listed as inhibitors | 4.3% of 150,000 active; also: potency is read from the fitted curve at half-maximal effect
Target sequence (P15428 whole entry, looked up): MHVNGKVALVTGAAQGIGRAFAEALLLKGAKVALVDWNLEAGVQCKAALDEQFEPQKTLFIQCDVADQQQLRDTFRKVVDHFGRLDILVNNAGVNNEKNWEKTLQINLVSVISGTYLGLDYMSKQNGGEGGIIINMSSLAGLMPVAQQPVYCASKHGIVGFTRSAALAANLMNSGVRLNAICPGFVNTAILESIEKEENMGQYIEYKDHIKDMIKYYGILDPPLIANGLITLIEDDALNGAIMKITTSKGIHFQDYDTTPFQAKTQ
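20 nM HPGD preincubated 15 min at room temperature with compound in 50 mM Tris-HCl pH 8, 0.01% Tween 20. Started with 1 mM NAD+ and 30 uM prostaglandin E2; NADH fluorescence (360/450 nm) read 5 times over 30-s intervals, last minus first.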
* = called active by the depositor; ? = inconclusive; nt = not tested or not shown; [ ] = dose if it differs, or a comment. The list is not random: actives were taken first. Their share in the collection is about 11%. Unless noted, calls follow the shape of the dose curve; as a rule, active = well fitted inhibition curve with a large enough effect (not every such curve was filed as active); inconclusive = small, poorly fitted or top-dose-only effect, or another doubt; inactive = no such curve, though single readings can be large or run the other way. Unless noted, % is scaled to controls: 0 for no effect and ±100 for the full control effect.

SMILES	ALDH1A1 inh	PNC assembly inh	IMPase Li cell	IMPase cell inh	HPGD inh
C=C(Nc1ccc(OC)cc1)C(=O)OC	?	nt	25.1%	nt	-6.6%
CC(C)(C)c1ccc2c(c1)C(=O)c1ccccc1C2=O	?	?	nt	2.7	nt
CSc1ccc(C(=S)N2CCN(CCO)CC2)cc1	22.4µM*	?	4.4%	15.7	25.1µM*
COc1ccc(-c2nc3cnc(N4CCN(C)CC4)nc3n(Cc3ccc(F)cc3)c2=O)cc1	?	nt	-7.1%	nt	nt
C=CC(N)CCC(=O)O (configuration not stated)	-3.6%	nt	5.5%	nt	-8.5%
Cc1nn(-c2ccc(C(=O)O)cc2)c(C)c1Oc1ccccc1O	8.5%	-9.6	-2.6%[38.3 µM]	1.8	14.1µM*
CCOc1ccc(N2C(=O)C(Cl)=C(Nc3ccccc3O)C2=O)cc1	14.1µM*	-16.9	18.6%[38.3 µM]	5.9	25.1µM*
CCc1nnc(NC(=O)CSc2nc3cc(OC)c(OC)cc3cc2C)s1	-2.0%	nt	19.6%	nt	nt
COc1ccc(-c2nc3cnc(N(C)C)nc3n(CCc3ccccc3)c2=O)cc1	?	nt	-8.0%	nt	-27.9%
CC1=CN2C(=N)/C(=C/c3ccc([N+](=O)[O-])o3)C(=O)N=C2S1	3.55µM*	?	22.1%	7.5	-27.7%
COc1ccc(OCC(O)CN2CCN(c3ncccn3)CC2)cc1 (configuration not stated)	0.0%	-121.7*	-2.5%	nt	-13.5%
O=C(Nc1ccccc1)Nc1ccc(C(=O)N2CCOCC2)cc1	3.1%	-5.4	-0.8%[38.3 µM]	-4.3	15.8µM*
C[C@@H](C(=O)NCCF)[C@H]1C[C@]1(C)[C@H](NC(=O)OCc1ccccc1)c1ccccc1	?	nt	-0.2%	nt	-5.2%
COc1ccc(C2NC(=O)CS2)cc1 (configuration not stated)	-12.6%	-100.0*	1.6%	3.5	-19.3%
CN1CCN(c2nc(-c3ccc(Cl)s3)cs2)CC1	?	nt	2.0%	nt	nt
O=C(c1ccc(NS(=O)(=O)c2cccs2)cc1)N1CCN(c2ccccc2Cl)CC1	?	nt	22.9%	nt	nt
Cc1ccc(OS(=O)(=O)c2ccccc2)c(/C=N/N=C2\NC(=O)C(C)S2)c1 (configuration not stated)	11.7%	-81.9*	1.9%	12.6	-5.2%
CCOc1cc(S(=O)(=O)N2CCCCC2)ccc1Cl	22.4µM*	?	-5.3%[38.3 µM]	9.9	-12.6%
O=C(c1cccc(C(F)(F)F)c1)c1c[nH]c(C(=O)NCC2CCCO2)c1 (configuration not stated)	3.2%	nt	-2.5%	nt	nt
C=CCn1c(SCC(=O)Nc2cc3oc4ccccc4c3cc2OC)nnc1-c1cnccn1	28.2µM*	?	nt	16.5	nt
CCOC(=O)c1c(-c2ccccc2)nc2ccccn12	0.5%	36.0	0.2%[38.3 µM]	9.3	-4.9%
COc1cccc(-c2csc(N3CCN(C(=S)Nc4ccc(Cl)cc4)CC3)n2)c1	0.0891µM*	100.0	19.5%[38.3 µM]	1.1	-21.4%
O=C(NCCN1CCOCC1)c1ccc(=O)n(Cc2ccc(Cl)cc2)c1	?	nt	-5.3%	nt	nt
O=C(Nc1ccccc1)c1sc2cc(C(F)(F)F)cnc2c1-c1cccs1	?	-9.6	23.8%[38.3 µM]	7.9	7.1%
CN=C(Nc1cccc(Cl)c1)SC1CC(=O)N(c2ccc(OC)cc2)C1=O (configuration not stated)	?	nt	18.3%	nt	nt
SMILES	ALDH1A1 inh	PNC assembly inh	IMPase Li cell	IMPase cell inh	HPGD inh
O=C(Nc1ccc(S(=O)(=O)NC2CCCC2)cc1)c1cnccn1	?	-5.4	8.2%[38.3 µM]	7.7	7.94µM*
COc1ccccc1-c1cc(C(F)(F)F)nc(S(=O)(=O)CCCC(=O)O)n1	-3.4%	52.0	31.7%[38.3 µM]	-4.6	?
O=C(COC(=O)c1cccc(S(=O)(=O)NCc2ccccc2)c1)c1ccccc1	-11.0%	57.2	15.5%	nt	20µM*
COC(=O)C[C@H](NC(=O)[C@H](C)NC(=O)[C@@H](NC(=O)OCc1ccccc1)C(C)C)C(=O)CF	10.1%	nt	-7.4%	nt	nt
O=C1NC(=S)N/C1=C/c1cc([N+](=O)[O-])ccc1N1CCOCC1	25.1µM*	nt	3.8%	nt	nt
N#Cc1ccc(CN2CCC3(CC2)CCN(S(=O)(=O)c2ccccc2)CC3)cc1	?	nt	43.7%	nt	-4.5%
CC(C)N1CC=C2C(C#N)=C(N)C(C#N)(C#N)C(c3ccccc3)C2C1 (configuration not stated)	?	-106.8*	6.1%[38.3 µM]	-0.9	?
O=C(NNC(=O)C1CCN(Cc2ccc(F)cc2Cl)CC1)Nc1ccc([N+](=O)[O-])cc1	-6.9%	nt	7.3%	nt	nt
NNC(=O)c1sc(-c2ccccc2)cc1N	28.2µM*	nt	-1.7%	nt	nt
CC(C)CCNc1nc2c(c(=O)n(Cc3cccc(F)c3)c(=O)n2C)n1C	12.6µM*	9.4	-0.4%[38.3 µM]	0.2	?
COc1ccc(CCNC(=O)CC2SC(=NCCc3ccccc3)NC2=O)cc1 (configuration not stated)	28.2µM*	5.6	0.2%	-7.2	-8.3%
O=c1c(CN2CCN(Cc3ccccc3)CC2)coc2ccc(Cl)cc12	8.91µM*	-3.3	23.3%[38.3 µM]	12.1	-8.4%
CCOc1ccc(CCNC(=O)C(C)n2nc(C)n3c(cc4occc43)c2=O)cc1OCC (configuration not stated)	15.9%	28.6	-3.8%[38.3 µM]	5.0	-3.3%
O=C(Nc1c(-c2ccccc2)nc2ccccn12)c1ccco1	-12.3%	-82.3*	-5.5%[38.3 µM]	-3.6	-1.7%
Cc1ccc(C(C(=O)NC2CCCC2)N2CCCCC2)cc1 (configuration not stated)	9.4%	-16.5	12.8%	0.1	-7.6%
C=CCC(O)(/C=C/c1ccccc1)c1ccccc1 (configuration not stated)	-0.9%	nt	4.9%	nt	-12.1%
COc1ccc(C/C(N)=N/n2cnnc2)cc1Cl	2.9%	14.0	24.8%[38.3 µM]	-0.6	-13.3%
CSc1nc2ccc(S(=O)(=O)N3CCCCC3)cc2s1	8.9%	-19.2	25.5%[38.3 µM]	-0.2	-0.6%
CCOC(=O)c1[nH]nc2c1C(=O)N(Cc1ccccc1)C2=O	?	-25.8	6.0%[38.3 µM]	8.2	8.91µM*
COc1ncc2nc(-c3cc(F)cc(F)c3)c(=O)n(CCc3ccccc3)c2n1	?	nt	-7.4%	nt	?
C[C@@]12CCC[C@H]1C1CC[C@H]3C[C@H](O)CC[C@]3(C)C1CC2 (some centres not stated)	2.9%	nt	-2.4%	nt	nt
